# Most compounds without a hit are left out; they make up all but 2.4% or so of the library.
# AmpC nodet inh: blocks E. coli AmpC beta-lactamase in absence of detergent; P00811; AmpC nitrocefin hydrolysis, absorbance 480 nm, no detergent; Potency, µM (doses to about 28.7 µM), for inactives: at the highest dose activity change, negative = inhibition; actives 1.8% (n = 71,000); AID 585; further: % of control where 0% means no effect
# Target sequence (P00811 whole entry, looked up): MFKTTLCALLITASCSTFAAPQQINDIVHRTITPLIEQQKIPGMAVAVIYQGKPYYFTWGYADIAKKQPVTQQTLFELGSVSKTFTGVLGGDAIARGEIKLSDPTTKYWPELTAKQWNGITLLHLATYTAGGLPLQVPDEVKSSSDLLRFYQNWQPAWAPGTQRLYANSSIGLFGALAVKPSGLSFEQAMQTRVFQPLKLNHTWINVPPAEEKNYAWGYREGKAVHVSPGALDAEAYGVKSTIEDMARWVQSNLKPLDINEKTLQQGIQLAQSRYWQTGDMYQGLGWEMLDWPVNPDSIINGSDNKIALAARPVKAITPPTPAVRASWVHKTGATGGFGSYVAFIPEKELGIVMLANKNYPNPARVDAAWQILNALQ
#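 Enzyme, pH 7.0 phosphate. Compound titrations were pre-incubated with AmpC for 15 min at room temperature before nitrocefin (stock 800 uM) addition; product formation was recorded at 480 nm every 20 s for 4 min.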
# AmpC inh det: inhibitors of E. coli AmpC beta-lactamase with detergent; actives 0.09% (n = 71,000); P00811; AID 584; purified AmpC, nitrocefin hydrolysis with detergent; Potency, µM (series often up to 28.7 µM), inactives show at the top dose activity change, negative = inhibition; active means well fitted curve in the direction sought with a large enough effect; inconclusive means small, poorly fitted or top-dose-only effect; further: on the % scale 0 is the no-effect control and ±100 the full control effect
#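 E. coli AmpC (5.3 nM) in 20 mM phosphate pH 7.0 with 0.01% Triton X-100, preincubated 15 min RT with compound; nitrocefin (2 uL of 800 uM stock) hydrolysis followed by 480 nm absorbance every 20 s over 4 min.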
# Prx2 Sm inh: Schistosoma mansoni Prx2 inhibition. S. mansoni Prx2 activity coupled to TGR/GSH (TGR is thioredoxin glutathione reductase), NADPH fluorescence loss, qHTS. Potency, µM. actives 0.07% (n = 65,000). AID 448
#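 Prx2 inhibition was measured as reduced NADPH consumption when electrons flowed from NADPH through TGR and glutathione to Prx2 and H2O2. Plates were read kinetically over 8 min; enzyme reagents were held at 4 deg C during dispensing.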
# Anthrax LT inh: inhibitors of anthrax lethal toxin internalization | Cells, anthrax lethal toxin internalization, FRET ratio (460/530) | Potency, µM (series often up to 40 µM), for the others: at the highest dose activity change, negative = inhibition, actives largely listed as inhibitors | actives 0.67% (n = 70,000); further: on the % scale 0 is the no-effect control and ±100 the full control effect; nearly all actives have a fitted effect of over 50% in size
# An asterisk follows results filed as active; ? = inconclusive; . = no result given; ! = a repeat was not active; [ ] = remark or other dose. Unless noted, the call rests on the fitted dose curve. Potency means the concentration at half of the fitted maximal effect.
SMILES,AmpC nodet inh,AmpC inh det,Prx2 Sm inh,Anthrax LT inh
NC(=S)NNC(N)=S,-4%,11%,.,0%
O=C(CSc1nnc(Cc2ccccc2)o1)N1CCCc2ccccc21,28%,12%,>57,4%
CN(C)CCCNc1c2c(nc3ccc(Cl)cc13)CCCC2,-6%[5.75 µM],-4%[5.75 µM],>57,?
CCN(CC)CCNC(=O)c1cc2c(-c3ccc(Cl)cc3)nn(C)c2s1,4µM*[single pt active],5%,>57,10µM*
COC(=O)c1ccccc1NC1c2ccccc2C(=O)N1c1cccnc1 (configuration not stated),4µM*[single pt active],8%,>57,-9%
C#CCN1C(C)=C(C(=O)OC)[C@@H](c2cccc([N+](=O)[O-])c2)C(C(=O)OCC)=C1C,22%,0%,>57,3%
Cc1csc(NC(=O)CCCSc2nc3ccccc3s2)n1,1%,2%,>57,-18%
COc1ccc2ccccc2c1C1CC(=O)N2CN(C)CSC2=C1C#N (configuration not stated),26%,-7%,>57,-28%
COc1ccc(CCN(C)CCC[C@@](C#N)(c2cc(OC)c(OC)c(OC)c2)C(C)C)cc1OC,77%,-2%,>57,19%
CC(C)N(Cc1nc2ccccc2[nH]1)C(C)C,4µM*[single pt active],9%,>57,-10%
O=C(Cn1ncc2c(=O)oc3ccccc3c21)NCCCN1CCCC1=O,4µM*[single pt active],11%,>57,-9%
C[C@@H]1CCC[C@H](C)N1,-1%[12.8 µM],-1%[12.8 µM],>57,2%[3.58 µM]
CC(CN1CCCCC1)OC(=O)c1ccc2c(c1)OCO2 (configuration not stated),-10%,-1%,>57,-3%
COc1cc(NC(=O)c2ccc(Cl)cc2)c(OC)cc1NC(=O)CN1CCOCC1,123%,1%,>57,13µM*
CCN(CC)c1ccc(NC(=O)c2ccc(Br)o2)cc1,-6%,-4%,.,13µM*
CN1CCN(c2ncc3nc(CCc4ccccc4)c(=O)n(CCC#N)c3n2)CC1,123%,-1%,>57,?
C=C1Cn2c(nnc2-c2ccc(Cl)cc2)S1,4µM*[single pt active],12%,>57,1%
Nc1c(S(=O)(=O)O)cc(S(=O)(=O)O)c2ccc(N=Nc3ccccc3)c(O)c12,-8%[5.75 µM],-5%[5.75 µM],>57,0%[8 µM]
COC(=O)[C@H](NC(=O)c1cc(-c2ccccc2)nc2ccccc12)c1ccccc1,34%,-1%,>57,5µM*
COc1ccc(-c2cc(-c3cc(F)ccc3O)[nH]n2)cc1OC,78%,4%,>57,10µM*
C[N+](C)(C)/N=C\c1ccc(O)c(O)c1,6%[5.75 µM],-3%[5.75 µM],>57,?
Cn1c(=O)c2cc(S(=O)(=O)NC(C(=O)Nc3cccnc3)c3ccccc3)ccc2n(C)c1=O (configuration not stated),4µM*[single pt active],11%,>57,-8%
O=C(Cn1ncc2c(=O)oc3ccccc3c21)NC1CC1,0%,-1%,>57,-8%
CCOC(=O)N1CCN(S(=O)(=O)c2ccc3c(c2)oc(=O)n3C)CC1,10%,-5%,>57,.
COc1ccccc1NC(=O)NCCCN1CCN(c2cccc(Cl)c2)CC1,4µM*[single pt active],12%,>57,?
SMILES,AmpC nodet inh,AmpC inh det,Prx2 Sm inh,Anthrax LT inh
Cc1cc(NC(=O)CCS(=O)(=O)c2nc(-c3ccccc3)cc(C(F)(F)F)n2)no1,-11%,-3%,>57,7.9µM*
CN(C(=O)c1ccc2c(=O)n3c(nc2c1)CCCCC3)c1ccccc1,40%,0%,>57,13%
CCC(C)SCc1nc2ccccc2[nH]1 (configuration not stated),-12%,-4%,.,5%
O=C(NCCCN1CCCCC1)C1(S(=O)(=O)c2ccc(Cl)cc2)CC1,4µM*[single pt active],14%,>57,-5%
CN1CCN(C(=O)c2cn(C)c3ccc(S(=O)(=O)N(C)C4CCCCC4)cc3c2=O)CC1,27%,12%,>57,-23%
N#Cc1cn(-c2ccccc2)nc1-c1ccccc1,-13%,2%,>57,-6%
CCCN1C(=O)c2cc(C(=O)NCc3cccs3)ccc2C1O (configuration not stated),4µM*[single pt active],9%,>57,-17%
O=C1CCc2cc(S(=O)(=O)NC(Cc3ccccc3)C(=O)NC3CCCC3)ccc2N1 (configuration not stated),4µM*[single pt active],15%,>57,-17%
COc1ccccc1S(=O)(=O)Cc1ccc(C(=O)NCCN2CCCCCC2)o1,4µM*[single pt active],10%,>57,-17%
CC(=O)n1cc(-c2ccncc2)c2ccccc21,3.2µM*[single pt active],10%,>57,15%
C=CC(C)(C)c1[nH]c2ccccc2c1C1=C(O)C(=O)C(c2c[nH]c3c(CC=C(C)C)cccc23)=C(O)C1=O,?,?,>11,25µM*
CCOc1ccc(-c2nc(-c3ccc(OC)c(OC)c3)no2)cc1OCC,25%,-2%,>57,.
CC(=O)c1cccc(NC(=O)c2cnn3ccccc23)c1,4µM*[single pt active],10%,>57,13%
COc1ccc(CNc2cc(-c3ccoc3)ncn2)c(OC)c1,56%,4%,>57,8%
CN1CCN(CCCN2c3ccccc3Sc3ccc(C(F)(F)F)cc32)CC1,29%[5.75 µM],0%[5.75 µM],>57,10µM*!
C(=N/Nc1nnc2c(n1)[nH]c1ccccc12)/c1cccnc1,0%[5.75 µM],-4%[5.75 µM],>57,-2%[8 µM]
CCc1nccn1S(=O)(=O)c1ccc(C)c(C)c1,-5%,1%,>57,-16%
O=C(Nc1cccc(Cl)c1)c1ccc2c(=O)n3c(nc2c1)CCCCC3,16%,-4%,>57,13µM*
O=C(CCCCCN1C(=O)C2C3C=CC(C3)C2C1=O)Nc1nccs1 (configuration not stated),2µM*[single pt active],12%,>57,12%
O=C(CCCCn1c(=O)[nH]c2ccccc2c1=O)N1CCN(c2ncccn2)CC1,4µM*[single pt active],14%,>57,-8%
CC1CN(C(=O)Nc2ccc3snnc3c2)c2ccccc21 (configuration not stated),2µM*,6%,>57,?
Cc1nc2c3ccccc3n(CC(=O)c3ccc(F)cc3)c(=O)n2n1,4µM*[single pt active],14%,>57,?
COC(=O)c1ccc(-c2nc(-c3cccs3)no2)cc1,4µM*[single pt active],14%,>57,-16%
COc1ccc2cc(C(=O)Nc3c(C)n(C)n(-c4ccccc4)c3=O)sc(=O)c2c1OC,2.5µM*[single pt active],10%,>57,-6%
C[C@H]1[C@H](C)CC[C@]2(C(=O)O)CC[C@]3(C)C(=CC[C@@H]4[C@]5(C)C[C@H](O)[C@@H](O)[C@@](C)(CO)[C@@H]5[C@H](O)C[C@@]43C)[C@H]12,40%[5.75 µM],-4%[5.75 µM],>57,-3%[8 µM]
SMILES,AmpC nodet inh,AmpC inh det,Prx2 Sm inh,Anthrax LT inh
COc1ccc(-c2cc(CCCC(=O)NCc3ccccn3)no2)cc1,3.2µM*[single pt active],14%,>57,-14%
O=C(NCc1cccnc1)c1ccccc1Br,3%,-1%,>57,-2%
Nc1nc2n(n1)C(c1ccco1)CC(c1ccc(F)cc1)N2 (configuration not stated),33%,13%,>57,-3%
COc1ccc(O[C@H]2C=C[C@@H](c3ccccc3)O[C@H]2CO/N=C\C[C@@H]2C=C[C@H](OC(C)=O)[C@H](COC(C)=O)O2)cc1,.,.,.,-7%[0.32 µM]
COc1ccc(C2CC(=O)N3CN(c4ccc(C)c(Cl)c4)CSC3=C2C#N)cc1OC (configuration not stated),6%,5%,>57,6.3µM*
O=C(NCCN1CCC(Cc2ccccc2)CC1)C1CCCN(S(=O)(=O)c2cnc[nH]2)C1 (configuration not stated),4µM*[single pt active],11%,>57,-3%
